Inconclusive results are not listed. Active and inactive are the calls of the source. The call rests on the fitted dose curve; in most records, active means well fitted inhibition curve with a large enough effect; inconclusive means small, poorly fitted or top-dose-only effect; inactive means flat fitted curve, though single readings scatter.
Tested on: Zika virus NS2B-NS3 protease
Experiment: Primary screen GU AMC qHTS for Zika virus inhibitors (AID 1347154);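 further: 0% = no-inhibitor control and -100% = no-enzyme control; nearly all actives have a fitted effect of over 70% in size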
Conditions: Zika NS2B-NS3 unlinked protease, AMC fluorogenic substrate; series mostly up to 54.1 µM; activity change, negative = inhibition: at the top concentration
How it was run: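 Unlinked Zika NS2B hydrophilic domain–NS3 protease complex at 25 nM in 10 mM Tris-HCl pH 8.0, 0.01% Tween 20, with an AMC peptide substrate. Fluorescence change (340/450 nm) over 15 min at room temperature, normalized to controls, fitted to 4-parameter Hill.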

| Structure (SMILES) | activity change, negative = inhibition | Potency |
| --- | --- | --- |
| C=C[C@@H]1CN2CCC1C[C@@H]2C(O)c1ccnc2ccc(OC)cc12 (stereo partly specified) | -20.6% (inactive) |  |
| NC[C@H]1O[C@H](O[C@@H]2[C@@H](O)[C@@H](O[C@H]3O[C@H](CO)[C@@H](O)[C@H](N)[C@@H]3O)[C@H](N)C[C@@H]2N)[C@H](O)[C@@H](O)[C@H]1O | 10.1% (inactive) |  |
| NCc1c[nH]c(=S)n1[C@H]1CCc2c(F)cc(F)cc2C1 | 13.5% (inactive) |  |
| Cc1cn([C@@H]2C[C@@H](O)[C@H](CO)O2)c(=O)[nH]c1=O | 3.68% (inactive) |  |
| CN(C)CCN(Cc1ccc(Cl)cc1)c1ccccn1 | 0.0014% (inactive) |  |
| COc1ccc2c(c1)CC[C@H]1[C@@H]2CC[C@]2(C)[C@@H](NCCCCCCN3C(=O)C=CC3=O)CC[C@H]12 | -1.52% (inactive) |  |
| CN1CC(=O)NC1=NC(=O)Nc1cccc(Cl)c1 | -4.35% (inactive) |  |
| O=C(NC[C@H](O)CO)c1ccncc1Nc1ccc(I)cc1F | 5.69% (inactive) |  |
| CCOC(=O)N1c2ccc(C(F)(F)F)cc2[C@@H](N(Cc2cc(C(F)(F)F)cc(C(F)(F)F)c2)C(=O)OC)C[C@H]1CC | -1.56% (inactive) |  |
| Cc1cc2nc3c(=O)[nH]c(=O)nc-3n(CC(O)C(O)C(O)CO)c2cc1C (stereo unspecified) | -11.7% (inactive) |  |
| C[C@]12CC[C@@H]3c4ccc(O)cc4CC[C@H]3[C@H]1[C@@H](O)[C@@H](O)[C@H]2O | 5.82% (inactive) |  |
| C[C@H]1[C@H](O)O[C@@H]2O[C@@]3(C)CC[C@@H]4[C@H](C)CC[C@@H]1[C@@]24OO3 | 6.63% (inactive) |  |
| CN(CC=CC#CC(C)(C)C)Cc1cccc2ccccc12 | -5.31% (inactive) |  |
| CCN(CC)CCCCNc1nc2cc(Cl)c(Cl)cc2nc1-c1ccc(-c2cccs2)s1 | 1.77% (inactive) |  |
| COc1cc2nccc(Oc3ccc(NC(=O)Nc4ccc(F)cc4F)c(F)c3)c2cc1OC |  | inactive |
| CC=C1C2C=C(C)CC1(N)c1ccc(=O)[nH]c1C2 (stereo unspecified) | 13.5% (inactive) |  |
| C[C@]12C=CC(=O)C=C1CC[C@@H]1[C@@H]2[C@@H](O)C[C@@]2(C)[C@@H]1CC[C@]2(O)C(=O)CO | 6.13% (inactive) |  |
| OC[C@H]1O[C@@H](O[C@H]2[C@@H](O)[C@@](O)(CO)O[C@@H]2CO)[C@H](O)[C@@H](O)[C@@H]1O | -1.02% (inactive) |  |

| Structure (SMILES) | activity change, negative = inhibition | Potency |
| --- | --- | --- |
| CN1CCC[C@H]1CCO[C@](C)(c1ccccc1)c1ccc(Cl)cc1 | 5.68% (inactive) |  |
| C#C[C@]1(O)CC[C@H]2[C@H]3CCc4cc(OC)ccc4[C@H]3CC[C@@]21C | -6.99% (inactive) |  |
| CN(C)S(=O)(=O)c1ccc2c(c1)C(=Cc1cc3c([nH]1)CCCC3)C(=O)N2 | 13% (inactive) |  |
| CC(O)=C(C#N)C(=O)Nc1ccc(C(F)(F)F)cc1 | -12.8% (inactive) |  |
| CCOC(=O)c1c(CSc2ccccc2)n(C)c2cc(Br)c(O)c(CN(C)C)c12 | -4.56% (inactive) |  |
| CN(C)c1ccccc1CN1CCCN(Cc2ccccc2N(C)C)C1c1ccncc1 | 4.76% (inactive) |  |
| NC(=O)c1nnn(Cc2cc(Cl)c(C(=O)c3ccc(Cl)cc3)c(Cl)c2)c1N | -9.17% (inactive) |  |
| C#CCN(C)CC1=Cc2ccccc2Oc2ccccc21 | -19.8% (inactive) |  |
| COc1cc(F)c(C(C)C)cc1-c1ccc(C(F)(F)F)cc1CN1C(=O)O[C@H](c2cc(C(F)(F)F)cc(C(F)(F)F)c2)[C@@H]1C | -3.8% (inactive) |  |
| Cc1ccc(NC(=O)c2ccc(CN3CCN(C)CC3)cc2)cc1Nc1nc(-c2cccnc2)cs1 | 14.2% (inactive) |  |
| CNC(=O)c1cc(COc2nnc(Nc3ccc(Cl)cc3)c3ccoc23)ccn1 | 3.19% (inactive) |  |
| COc1ccc(-c2oc3c(CC=C(C)C)c(O)cc(O)c3c(=O)c2O)cc1 | 3.47% (inactive) |  |
| C[C@H]1O[C@@H](n2cc(F)c(=O)[nH]c2=O)[C@H](O)[C@H]1O | -5.04% (inactive) |  |
| COc1ccc(-c2cc(=O)c3c(O)cc(O[C@@H]4O[C@H](CO[C@@H]5O[C@@H](C)[C@H](O)[C@@H](O)[C@@H]5O)[C@@H](O)[C@H](O)[C@@H]4O)cc3o2)cc1O | 6.81% (inactive) |  |
| CC[C@H](C=C[C@@H](C)[C@H]1CC[C@H]2[C@@H]3CC=C4C[C@@H](O)CC[C@]4(C)[C@@H]3CC[C@]12C)C(C)C | -3.13% [at 25.8 µM] (inactive) |  |
| CC(C)(CO)[C@@H](O)C(=O)NCCC(=O)O | 10.2% (inactive) |  |
| CCCCC[C@H](O)C=C[C@H]1[C@H](O)CC(=O)[C@H]1CC=CCCCC(=O)O | -4.93% (inactive) |  |
| Cc1nc(NC(=O)N2CCC[C@@H]2C(N)=O)sc1-c1csc(C(C)(C)C)n1 | 0.125% (inactive) |  |
